According to PubChem BioAssay (Tox21):
“And” between values parts separate entries of the source, which are not always exact repeats. Equal values may be shown once. Inconclusive results are not listed. Where a call stands in place of a potency, no number is given. The source holds several records for some structures; these can differ, active in one and inactive in another. The source made the active and inactive calls. Unless noted, calls follow the shape of the dose curve; as a rule, active = well fitted curve in the direction sought with a large enough effect in the repeat runs; inconclusive = weak or mixed curves; inactive = no such curve, though single readings can be large; an effect the other way counts as inactive or inconclusive.

Key:
[1] = qHTS assay to identify small molecule agonists of the estrogen related receptor (ERR) signaling pathway from Tox21 library (AID 1224849; calls by dose curve; also: nearly all actives have a fitted effect of over 15% in size); details: ERR reporter cell line, ONE-Glo luciferase, 18 h
Procedure, shortened: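 Cells carrying the ERR reporter were plated and allowed to settle for 6 h, exposed to library compounds for 18 h at 37 C, then lysed with ONE-Glo and luminescence measured.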

[2] = qHTS assay to identify small molecule agonists of the hypoxia (HIF-1) signaling pathway - cell viability counter screen (AID 1224844; calls by dose curve; also: nearly all actives have a fitted effect of over 50% in size); details: HRE-bla ME-180 viability, CellTiter-Glo luminescence, 17 h; series mostly up to 76.8 µM
Procedure, shortened: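 Cytotoxicity was measured in parallel with the HRE-driven beta-lactamase readout: after 17 hrs of compound exposure at 37C, HRE-bla ME-180 cells received CellTiter-Glo and luminescence was recorded 30 min later.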

[3] = qHTS assay to identify small molecule agonists of H2AX (AID 1224845; active = well fitted activation curve with a large enough effect in the signal ratio in the repeat runs, not every such curve was filed as active; the % refers to the signal ratio); details: CHO-K1 phospho-H2AX Ser139 HTRF, 3 h; series mostly up to 154 µM
Procedure, shortened: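 Wild-type CHO-K1 cells, plated overnight, exposed 3hr at 37C to 15 concentrations (0.76% DMSO final). Lysed, then HTRF anti-pH2AX (S139) cryptate and anti-H2AX-d2 antibodies, 24 hr room temperature; 665/620 nm emission read.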

[4] = qHTS assay to identify small molecule agonists of the hypoxia (HIF-1) signaling pathway (AID 1224846; active = well fitted activation curve with a large enough effect in the signal ratio in the repeat runs, not every such curve was filed as active; the % refers to the signal ratio); details: HRE-bla ME-180 cells, beta-lactamase ratio, 17 h; series mostly up to 76.8 µM
Procedure, shortened: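 Compounds from the Tox21 10K library, dissolved in DMSO, are tested for induction of a hypoxia response element–controlled beta-lactamase reporter in ME-180 cells. Exposure lasts 17 hrs at 37C after a 5 hr settling period, followed by CCF4-AM FRET substrate.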

[5] = qHTS assay to identify small molecule agonists of H2AX - cell viability counter screen (AID 1224847; calls by dose curve; also: top concentration of the series differs between compounds; nearly all actives have a fitted effect of over 30% in size); details: CHO-K1 viability, CellTiter-Glo luminescence, 3 h; series mostly up to 154 µM
Procedure, shortened: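 Wild-type CHO-K1 cells (10% FBS medium) were plated overnight at 37C, exposed to compounds at 15 concentrations for 3 hr at 37C (0.76% DMSO final), and viability was read as CellTiter-Glo luminescence after 30 min at room temperature.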

[6] = qHTS RealTime-Glo MT Cell Viability Assay in HepG2 cells - 24 hour (AID 1224867); details: RealTime-Glo luminescence; series mostly up to 76.8 µM; also: nearly all actives have a fitted effect of over 50% in size
Procedure, shortened: (§1)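 Tox21 10K library screened in qHTS format on HepG2 cells carrying RealTime-Glo reagents. Compounds were added after a 5 h preincubation, and the luminescent signal from continuous culture was measured repeatedly during 40 h treatment.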

[7] = qHTS RealTime-Glo MT Cell Viability Assay in HEK293 cells - 32 hour (AID 1224868); details: RealTime-Glo luminescence; series mostly up to 76.8 µM; also: top concentration of the series differs between compounds; nearly all actives have a fitted effect of over 50% in size
Procedure, shortened: (§2)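 Luminescence generated by NanoLuc from substrate produced by living HEK293 cells served as the viability signal. Each value reflects the reading at its stated time point during continuous 40 h compound exposure at 37 C.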

[8] = A CellTox Green Cytotoxicity Assay to monitor cytotoxicity in HEK293 cells - 0 hour (AID 1224869); details: CellTox Green fluorescence; series mostly up to 76.8 µM; also: nearly all actives have a fitted effect of over 50% in size
Procedure, shortened: (§3)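 Cells (HEK293, 600/well) and dye reagent are dispensed together. After 5 h at 37 C, 23 nL compound is pinned in. Plates stay at 37 C for 40 h with fluorescence read at 0h, 8h, 16h, 24h, 32h and 40h.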

[9] = qHTS RealTime-Glo MT Cell Viability Assay in HepG2 cells - 40 hour (AID 1224870); details: RealTime-Glo luminescence; series mostly up to 76.8 µM; also: nearly all actives have a fitted effect of over 50% in size
Procedure, shortened: (§4)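 HepG2 cells (600/well) mixed with RealTime-Glo MT reagent, settled 5 h at 37 C/5% CO2 before compound addition. Nonlytic NanoLuc luminescence from viable-cell prosubstrate reduction read repeatedly during 40 h treatment at 37 C.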

[10] = A CellTox Green Cytotoxicity Assay to monitor cytotoxicity in HEK293 cells - 40 hour (AID 1224871); details: CellTox Green fluorescence; series mostly up to 76.8 µM; also: nearly all actives have a fitted effect of over 45% in size; also: potency is read from the fitted curve at half-maximal effect
Procedure, shortened: as §3

[11] = qHTS RealTime-Glo MT Cell Viability Assay in HEK293 cells - 16 hour (AID 1224872); details: RealTime-Glo luminescence; series mostly up to 76.8 µM
Procedure, shortened: as §2

[12] = qHTS RealTime-Glo MT Cell Viability Assay in HepG2 cells - 8 hour (AID 1224873); details: RealTime-Glo luminescence; series mostly up to 76.8 µM; also: nearly all actives have a fitted effect of over 55% in size
Procedure, shortened: as §4

[13] = qHTS RealTime-Glo MT Cell Viability Assay in HEK293 cells - 40 hour (AID 1224874); details: RealTime-Glo luminescence; max response: stronger effect = lower value; also: nearly all actives have a fitted effect of over 50% in size
Procedure, shortened: (§5)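 Real-time viability in HEK293: signal arises when living cells convert a prosubstrate for NanoLuc in the medium, so luminescence tracks viable cell number. Compound (23 nL, DMSO) added 5 h post-seeding; kinetic reads at 0–40 h, 37 C.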

[14] = A CellTox Green Cytotoxicity Assay to monitor cytotoxicity in HEK293 cells - 24 hour (AID 1224875); details: CellTox Green fluorescence; series mostly up to 76.8 µM; also: nearly all actives have a fitted effect of over 45% in size
Procedure, shortened: as §3

[15] = A CellTox Green Cytotoxicity Assay to monitor cytotoxicity in HepG2 cells - 16 hour (AID 1224876); details: CellTox Green fluorescence; series mostly up to 76.8 µM; also: nearly all actives have a fitted effect of over 45% in size
Procedure, shortened: (§6)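 Cells and non-lytic dye reagent are dispensed together (600 HepG2 cells/well) and incubated 5 h before DMSO compound transfer. Kinetic fluorescence is then recorded in the same wells during 40 h at 37 C.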

[16] = A CellTox Green Cytotoxicity Assay to monitor cytotoxicity in HepG2 cells - 24 hour (AID 1224878); details: CellTox Green fluorescence; series mostly up to 76.8 µM; also: nearly all actives have a fitted effect of over 45% in size
Procedure, shortened: as §6

[17] = qHTS RealTime-Glo MT Cell Viability Assay in HEK293 cells - 0 hour (AID 1224880); details: RealTime-Glo luminescence; series mostly up to 76.8 µM
Procedure, shortened: as §5

[18] = qHTS RealTime-Glo MT Cell Viability Assay in HepG2 cells - 32 hour (AID 1224877); details: RealTime-Glo luminescence; series mostly up to 76.8 µM; also: nearly all actives have a fitted effect of over 55% in size
Procedure, shortened: as §1

[19] = A CellTox Green Cytotoxicity Assay to monitor cytotoxicity in HepG2 cells - 40 hour (AID 1224879); details: CellTox Green fluorescence; series mostly up to 76.8 µM; also: nearly all actives have a fitted effect of over 40% in size
Procedure, shortened: as §6

Compound | activity change, positive = activation ([1]; at 240 µM (top of the series)) | Potency [2] | Potency [3] | outcome [4] | Potency [5] | Potency [6] | Potency [7] | Potency [8] | Potency [9] | Potency [10] | Potency [11] | Potency [12] | max response [13] | Potency [14] | Potency [15] | Potency [16] | outcome [17] | Potency [18] | Potency [19] | activity change, positive = activation ([1]; at 92.4 µM (top of the series))
C[C@H]1[C@@H]2Cc3ccc(O)cc3[C@@]1(C)CCN2C | 8.81% (inactive) |  |  |  |  |  |  |  |  |  |  |  |  |  |  |  |  |  |  | 
CCOC(=O)NC(O)C(Cl)(Cl)Cl (stereo unspecified) |  | inactive | inactive | inactive | inactive | inactive | inactive | inactive | inactive | inactive | inactive | inactive | 7.58% (inactive) | inactive | inactive | inactive | inactive |  |  | 
CCc1cnc(C2=NC(C)(C(C)C)C(=O)N2)c(C(=O)O)c1 (stereo unspecified) |  | inactive | inactive | inactive | inactive | inactive | inactive | inactive | inactive | inactive | inactive | inactive | 1.73% (inactive) and 22.4% (inactive) | inactive | inactive | inactive | inactive | inactive |  | 
C[N+]1(CCC(C(N)=O)(c2ccccc2)c2ccccc2)CCCCC1 |  | inactive | inactive | inactive | inactive | inactive | inactive | inactive | inactive | inactive | inactive | inactive | 0.771% (inactive) | inactive | inactive | inactive | inactive | inactive | inactive | 
C[N+]1(CCF)[C@@H]2CC[C@H]1CC(OC(=O)C(O)(c1ccccc1)c1ccccc1)C2 (stereo partly specified) |  | inactive | inactive | inactive | inactive | inactive | inactive | inactive | inactive | inactive | inactive | inactive | 2.19% (inactive) | inactive | inactive | inactive | inactive | inactive | inactive | 
Cc1ccc2c(C)cccc2c1 |  | inactive | inactive | inactive | inactive | inactive | inactive | inactive | inactive | inactive |  | inactive | 4.4% (inactive) | inactive | inactive | inactive | inactive | inactive | inactive | 
CC(C)(C)N(NC(=O)c1ccc(Cl)cc1)C(=O)c1ccccc1 |  | inactive | inactive | inactive | inactive | inactive |  | inactive | inactive | inactive |  | inactive |  | inactive | inactive | inactive | inactive | inactive |  | -30.6% (inactive)
NC(=S)c1c(Cl)cccc1Cl |  | inactive | inactive | inactive | inactive | inactive | inactive | inactive | inactive | inactive | inactive | inactive | -2.31% (inactive) | inactive | inactive | inactive | inactive | inactive | inactive | 
COC1CC(=C(c2cccs2)c2cccs2)C[N+](C)(C)C1 (stereo unspecified) |  | inactive | inactive | inactive | inactive | inactive | inactive | inactive | inactive | inactive | inactive | inactive | -21.7% (inactive) | inactive | inactive | inactive | inactive | inactive |  | 
COC(=O)Cc1ccccc1 |  | inactive | inactive | inactive | inactive | inactive | inactive | inactive | inactive | inactive | inactive | inactive | 7.1% (inactive) | inactive | inactive | inactive | inactive | inactive | inactive | 
CN1CC[C@]23c4c5ccc(O)c4O[C@H]2[C@@H](O)CC[C@H]3[C@H]1C5 |  | inactive | inactive | inactive | inactive | inactive | inactive | inactive | inactive | inactive | inactive | inactive | -1.3% (inactive) | inactive | inactive | inactive | inactive | inactive | inactive | 
CCC1(CCC(C)C)C(=O)NC(=O)NC1=O |  | inactive | inactive | inactive | inactive | inactive | inactive | inactive | inactive | inactive | inactive | inactive | -4.01% (inactive) | inactive | inactive | inactive | inactive | inactive | inactive | 
c1ccc2c(c1)-c1cccc3cccc-2c13 |  | inactive | inactive | inactive | inactive | inactive | inactive | inactive | inactive | inactive and 43.6 µM (active) | inactive | inactive | -7% (inactive) and -12.1% (inactive) | inactive | inactive | inactive | inactive | inactive | inactive | 
CC(C)OC(=O)Cc1ccccc1 |  | inactive | inactive | inactive | inactive | inactive | inactive | inactive | inactive | inactive | inactive | inactive | 5.49% (inactive) | inactive | inactive | inactive | inactive | inactive | inactive | 
OCCSSCCO |  | inactive | inactive | inactive | inactive | inactive | inactive | inactive | inactive | inactive | inactive | inactive | 3.99% (inactive) | inactive | inactive | inactive | inactive | inactive |  | 
CCOC(=O)C1OC1(C)c1ccccc1 (stereo unspecified) |  | inactive | inactive | inactive | inactive | inactive | inactive | inactive | inactive | inactive | inactive | inactive | 0.105% (inactive) and 2.55% (inactive) | inactive | inactive | inactive | inactive |  | inactive | 
